D1 antagonist = antagonists of human D1 dopamine receptor | P21728 | HEK293 TREx D1 cells, calcium flux, dopamine EC80; active compounds read low | activity change, negative = inhibition, % at 10 µM | actives 3.2% (n = 360,000) | AID 504652; in the data active means activity change below about -30%; further: on the % scale 0 is the no-effect control and ±100 the full control effect
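Kinetic fluorescence of a calcium dye serves as the read-out. D1-expressing Hek293 Trex cells, induced overnight at 30 C, are exposed to compound for 180 s before an EC80 dopamine addition, then read 180 s further.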
D1 potentiator = human D1 dopamine receptor positive modulation; actives 0.036% (n = 360,000); potentiation, % at 10 µM; HEK293 TREx D1 cells, calcium flux, dopamine EC20 potentiation; P21728; in the data active means potentiation above about 30%; further: 0% is about no effect
D3 antag = D3 dopamine receptor (human) antagonism; P35462; D3R cells, DiscoveRx beta-arrestin luminescence, antagonist mode; active compounds read low; max response, negative = inhibition, %; actives 2.5% (n = 360,000); in the data active means max response below about -50%; inconclusive means no clear call, values can overlap the other calls; further: on the % scale 0 is the no-effect control and ±100 the full control effect
Target sequence (P35462 whole entry, looked up): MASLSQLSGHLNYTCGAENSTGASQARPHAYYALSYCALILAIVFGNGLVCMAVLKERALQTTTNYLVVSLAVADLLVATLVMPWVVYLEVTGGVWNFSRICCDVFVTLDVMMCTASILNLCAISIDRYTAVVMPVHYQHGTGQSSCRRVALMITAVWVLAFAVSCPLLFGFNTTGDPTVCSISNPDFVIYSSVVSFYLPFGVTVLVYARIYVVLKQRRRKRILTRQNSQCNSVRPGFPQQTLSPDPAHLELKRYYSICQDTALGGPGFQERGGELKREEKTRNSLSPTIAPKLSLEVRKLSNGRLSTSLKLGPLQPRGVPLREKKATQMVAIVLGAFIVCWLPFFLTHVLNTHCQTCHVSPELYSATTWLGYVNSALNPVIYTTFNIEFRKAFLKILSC
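Cells expressing the human receptor were seeded at 1500 cells/well, incubated overnight at 37 degrees C in 5% CO2, then exposed to library compounds with dopamine controls for 90 minutes at 37 degrees C before luminescent detection.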
D3 ag = D3 dopamine receptor (human) agonism; P35462; D3R DiscoveRx beta-arrestin cells, luminescence, 90 min; max activation, %; actives 0.58% (n = 410,000); in the data active means max activation above about 30%; further: 0% is about no effect
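Agonist-mode cell screen: cells plated at 1500/well and incubated overnight at 37 °C, then exposed to library compounds for 90 min at 37 °C. Detection reagent was added for 30–60 min at room temperature, and luminescence was read.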
D1 agonist = agonists of human D1 dopamine receptor; P21728; HEK293 T-REx D1 cells, calcium flux, agonist mode; activation, % at 2 µM; actives 1% (n = 360,000); in the data active means activation above about 30%; further: 0% is about no effect
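Agonism was scored from calcium flux recorded over 180 s (1 read/s) after pintool compound addition, following a 10-cycle baseline. Cells were inducible force-coupled HEK293 TREx D1, plated overnight at 30 C and loaded with no-wash calcium dye.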
The depositor's hits bear a star; ! = repeats disagree. In the library only some 6% were active in any assay of this set; here they are far more common.

CSc1nn(Cc2ccc(C)cc2)c(N)c1S(=O)(=O)c1ccccc1 was read as D1 antagonist -7, D1 potentiator 1, D3 ag 4 and D1 agonist 4.
O=C(O)c1cc(-n2nnnc2SCc2ccc([N+](=O)[O-])cc2)ccc1Cl was read as D1 antagonist 1, D1 potentiator 0, D3 antag -54*, D3 ag -7 and D1 agonist 0.
`Cc1ccccc1C(=O)N1[C@@H](C(C)C)COc2cc(Br)ccc2S1(=O)=O` gave D3 antag 15 and D3 ag 35*.
For O=C(NCC(c1ccco1)N1CCCC1)c1cc2ccccc2s1 (centres undefined) the results were D1 antagonist -6, D1 potentiator -3, D3 antag -59*, D3 ag -19 and D1 agonist 5.
`O=[N+]([O-])c1ccc(N2CCN(C(=S)Nc3ccc(F)cc3F)CC2)cc1` gave D1 potentiator -3, D3 antag -13, D3 ag 1 and D1 agonist 11.
For COc1ccc(S(=O)(=O)Nc2cccc(S(=O)(=O)N3CCCCC3)c2)cc1 the results were D3 antag 4 and D3 ag 6.
COc1ccc(NC(=O)Cc2c(C(=O)O)n(C)c3ccccc23)cc1OC was read as D1 antagonist 18, D1 potentiator -5, D3 antag -2, D3 ag 0 and D1 agonist 2.
For CCN(CC)c1ccc(NC(=O)CN2C(=O)c3cccnc3Oc3ccccc32)c(C)c1 the results were D1 antagonist -15, D1 potentiator -5, D3 ag -9 and D1 agonist 1.
Screening CCCn1cc(SCC(=O)NC2CCCC2)c2ccccc21 returned D1 antagonist 11, D1 potentiator 5, D3 antag 3, D3 ag -21 and D1 agonist 2.
CC(=O)CC1(O)C(=O)N(CN2CCN(c3ccccc3)CC2)c2ccccc21 (centres undefined) was read as D1 antagonist -10, D1 potentiator 0, D3 antag -58*, D3 ag -24 and D1 agonist 4.
For Cc1ccccc1Cn1c(=O)n(-c2ccc(Cl)cc2)c(=O)c2c3c(sc21)CCCC3 the results were D1 antagonist 10, D1 potentiator 2, D3 ag 6 and D1 agonist 0.
`c1cnc(N2CCN(Cc3ccc4c(c3)OCO4)CC2)nc1` gave D1 antagonist -24, D1 potentiator 4, D3 antag inconclusive, D3 ag 56*! and D1 agonist 0.
For CCCCc1nc2ccccc2n2c(-c3ccc(OC)cc3)c3c(=O)n(C)c(=O)n(C)c3c12 the results were D1 antagonist 1, D1 potentiator 1, D3 ag 0 and D1 agonist 1.
`C[C@H](NC(=O)c1nc[nH]c1C(=O)NCc1ccccc1)c1ccccc1` gave D1 antagonist -41*, D1 potentiator -4, D3 antag -6, D3 ag 10 and D1 agonist 1.
For N#CCCn1c(=O)n(CCC#N)c2ccccc21 the results were D1 antagonist -38*, D1 potentiator -8, D3 antag -8, D3 ag 0 and D1 agonist 1.
Screening Cc1ccc(-c2noc(CN(C3CCCCC3)S(=O)(=O)c3ccc(Cl)cc3)n2)cc1 returned D1 antagonist -2, D1 potentiator 0, D3 ag 2 and D1 agonist -1.
`CCCCNc1c(N2CCN(C(=O)OCC)CC2)c(=O)c1=O` gave D1 antagonist -9, D1 potentiator -2, D3 antag -15, D3 ag 1 and D1 agonist -2.
Screening O=C(CCCCCCC(=O)c1ccccc1)c1ccccc1 returned D1 antagonist -32*, D1 potentiator -1, D3 antag 8, D3 ag 8 and D1 agonist 2.
For COc1cc2c(cc1OC)CN(C(=O)c1ccc(S(=O)(=O)N3CCCC3)cc1)CC2 the results were D1 antagonist -5, D1 potentiator 1, D3 antag -5, D3 ag -10 and D1 agonist 1.
Cc1cccc(OCC(=O)NNC(=O)c2cc3ccccc3oc2=O)c1 was read as D1 antagonist -4, D1 potentiator -7, D3 antag 20, D3 ag -1 and D1 agonist 3.
For CC(=O)c1c(N=CN(C)C)nc(C)nc1-c1ccccc1 the results were D1 antagonist 17, D1 potentiator -3, D3 antag 10, D3 ag -1 and D1 agonist 0.
`O=C(CCN1CCN(c2ccccn2)CC1)Nc1ccc(F)cc1` gave D1 antagonist 6, D1 potentiator -4, D3 antag inconclusive, D3 ag 9 and D1 agonist 1.
`COc1ccccc1N1CCN(Cc2ccco2)CC1` gave D1 antagonist 4, D1 potentiator -2, D3 antag -76*, D3 ag -9 and D1 agonist 3.
`CCOc1ccc(/C(O)=C2/C(=O)C(=O)N(c3ncccn3)C2c2ccccc2)cc1` (centres undefined) gave D1 antagonist 11, D1 potentiator -1, D3 antag 2, D3 ag -3 and D1 agonist 8.
CC(=O)NC1=NN(C(C)=O)C(C)(c2cccnc2)S1 (centres undefined) was read as D1 antagonist -46*, D1 potentiator -2, D3 antag 5, D3 ag 0 and D1 agonist 7.
`COc1cc(OC)c(NC(=O)c2cc(C(C)=O)n3ccccc23)cc1Cl` gave D1 antagonist -22, D1 potentiator -2, D3 ag 2 and D1 agonist 2.
`Oc1c(Cl)cc(Cl)c2cccnc12` gave D1 antagonist 14, D1 potentiator 0, D3 antag -61*, D3 ag -8 and D1 agonist 6.
Screening CCCCC(CC)COC(=O)CC(C(=O)OCC(CC)CCCC)S(=O)(=O)O (centres undefined) returned D3 ag -6.
Cc1ccsc1/C=C/C1=NCCCN1C was read as D1 antagonist 7, D1 potentiator -6, D3 antag -52*!, D3 ag -45 and D1 agonist 2.
CCOC(=O)c1[nH]c2ccc(F)cc2c1NC(=O)C(C)N1CCc2cc(OC)c(OC)cc2C1 (centres undefined) was read as D1 antagonist 41, D1 potentiator 12, D3 antag -55*, D3 ag -11 and D1 agonist 3.
Cc1nnc(NC(=O)CSc2ncnc3c2cnn3-c2ccccc2C)s1 was read as D1 antagonist -5, D1 potentiator -4, D3 antag -63*, D3 ag 6 and D1 agonist 3.
`Cc1ccc(/C=N/NC(=O)NC2CCCCC2)o1` gave D1 antagonist -11, D1 potentiator -5, D3 antag 9, D3 ag 2 and D1 agonist 2.
